# Results: publication PMC7862700, “An all-to-all approach to the identification of sequence-specific readers for epigenetic DNA modifications on cytosine”
# Legend:
# Assay in all cases: DAPPL (digital affinity profiling via proximity ligation, sequencing); 10 mM Tris-HCl pH 7.5, 50 mM NaCl, 1 mM DTT, 4% glycerol, room temperature, 30 min; GST-TFs on glutathione beads, 16-mer random dsDNA library, 0.1% formaldehyde crosslink after washing; high values mean tight binding
# FLI1 = molecular target: T1, FLI1 (Homo sapiens, UniProt Q01543 1-452); conditions: protein: recombinant; tags: N-terminal GST; dsDNA, one strand shown
# T1 sequence: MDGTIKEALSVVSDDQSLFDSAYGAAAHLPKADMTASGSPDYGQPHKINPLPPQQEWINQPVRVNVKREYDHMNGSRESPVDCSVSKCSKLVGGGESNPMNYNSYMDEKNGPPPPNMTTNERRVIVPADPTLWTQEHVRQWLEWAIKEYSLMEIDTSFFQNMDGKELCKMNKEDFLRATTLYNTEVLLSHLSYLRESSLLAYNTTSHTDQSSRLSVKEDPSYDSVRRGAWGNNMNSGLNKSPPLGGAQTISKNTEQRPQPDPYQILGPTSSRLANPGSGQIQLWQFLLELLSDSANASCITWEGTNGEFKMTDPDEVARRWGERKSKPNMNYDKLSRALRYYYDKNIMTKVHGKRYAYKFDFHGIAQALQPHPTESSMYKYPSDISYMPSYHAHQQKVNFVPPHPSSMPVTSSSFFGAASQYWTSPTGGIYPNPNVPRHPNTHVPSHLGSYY
# Procedure, shortened: (§1)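 A tag-only sample was pooled with DNA-barcoded human transcription factors that had been expressed in yeast as GST fusions and captured on glutathione beads. The pools were incubated for 30 min at room temperature with 200 nmole of a random double-stranded 16-mer DNA library in Tris/NaCl/DTT/glycerol buffer, then washed, crosslinked with 0.1% formaldehyde, proximity-ligated (BsaI/T4 ligase, 1 h, 37 °C), PCR-amplified and sequenced on an Illumina NextSeq500. Binding signal is each hexamer's read frequency for a factor divided by its frequency for the tag-only sample.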
# ELK1 = molecular target: T2, ELK1 (Homo sapiens, UniProt P19419 1-428); conditions: protein: recombinant; tags: N-terminal GST; dsDNA, one strand shown
# T2 sequence: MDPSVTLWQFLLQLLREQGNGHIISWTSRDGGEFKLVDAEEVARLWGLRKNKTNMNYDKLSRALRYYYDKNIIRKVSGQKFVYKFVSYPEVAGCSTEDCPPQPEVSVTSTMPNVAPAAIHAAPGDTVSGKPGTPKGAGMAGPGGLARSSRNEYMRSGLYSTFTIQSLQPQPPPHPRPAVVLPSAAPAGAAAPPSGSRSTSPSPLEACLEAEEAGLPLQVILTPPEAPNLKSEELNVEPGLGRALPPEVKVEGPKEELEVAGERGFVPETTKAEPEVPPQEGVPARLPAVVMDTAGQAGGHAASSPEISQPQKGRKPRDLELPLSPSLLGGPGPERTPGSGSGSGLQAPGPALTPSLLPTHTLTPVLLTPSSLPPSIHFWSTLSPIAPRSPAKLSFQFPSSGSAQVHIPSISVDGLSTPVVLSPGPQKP
# Procedure, shortened: as §1
# GABPA = molecular target: T3, GABPA (Homo sapiens, UniProt Q06546 1-454); conditions: protein: recombinant; tags: N-terminal GST; dsDNA, one strand shown
# T3 sequence: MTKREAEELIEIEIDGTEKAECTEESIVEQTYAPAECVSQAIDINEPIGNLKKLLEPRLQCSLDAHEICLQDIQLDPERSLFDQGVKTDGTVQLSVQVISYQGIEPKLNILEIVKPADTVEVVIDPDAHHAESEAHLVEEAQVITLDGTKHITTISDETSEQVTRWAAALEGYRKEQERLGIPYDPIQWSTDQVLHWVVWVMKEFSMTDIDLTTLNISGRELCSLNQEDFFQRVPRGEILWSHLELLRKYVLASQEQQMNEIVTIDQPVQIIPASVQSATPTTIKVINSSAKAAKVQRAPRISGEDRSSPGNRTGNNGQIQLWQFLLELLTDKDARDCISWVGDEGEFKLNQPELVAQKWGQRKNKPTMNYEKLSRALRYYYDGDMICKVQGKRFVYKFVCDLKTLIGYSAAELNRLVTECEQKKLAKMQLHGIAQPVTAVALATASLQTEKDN
# Procedure, shortened: as §1
# ERG = molecular target: T4, ERG (Homo sapiens, UniProt P11308 1-479); conditions: protein: recombinant; tags: N-terminal GST; dsDNA, one strand shown
# T4 sequence: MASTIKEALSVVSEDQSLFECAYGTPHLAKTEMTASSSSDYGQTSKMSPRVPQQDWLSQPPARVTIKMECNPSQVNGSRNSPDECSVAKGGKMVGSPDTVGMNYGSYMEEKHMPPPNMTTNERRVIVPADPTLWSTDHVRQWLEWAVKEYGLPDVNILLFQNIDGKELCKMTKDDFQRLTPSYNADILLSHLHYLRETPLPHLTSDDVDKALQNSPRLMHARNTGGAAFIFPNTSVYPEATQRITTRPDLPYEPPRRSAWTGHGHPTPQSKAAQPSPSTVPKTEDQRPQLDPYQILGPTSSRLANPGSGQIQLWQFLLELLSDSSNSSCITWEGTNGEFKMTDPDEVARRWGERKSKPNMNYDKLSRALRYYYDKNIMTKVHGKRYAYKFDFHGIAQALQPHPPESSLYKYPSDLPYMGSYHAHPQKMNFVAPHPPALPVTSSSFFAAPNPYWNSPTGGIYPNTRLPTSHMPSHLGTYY
# Procedure, shortened: as §1
# ELF1 = ELF1 (Homo sapiens, UniProt P32519 1-619); conditions: protein: recombinant; tags: N-terminal GST; dsDNA, one strand shown
# Procedure, shortened: as §1
# EHF = molecular target: T5, EHF (Homo sapiens, UniProt Q9NZC4 1-300); conditions: protein: recombinant; tags: N-terminal GST; dsDNA, one strand shown
# T5 sequence: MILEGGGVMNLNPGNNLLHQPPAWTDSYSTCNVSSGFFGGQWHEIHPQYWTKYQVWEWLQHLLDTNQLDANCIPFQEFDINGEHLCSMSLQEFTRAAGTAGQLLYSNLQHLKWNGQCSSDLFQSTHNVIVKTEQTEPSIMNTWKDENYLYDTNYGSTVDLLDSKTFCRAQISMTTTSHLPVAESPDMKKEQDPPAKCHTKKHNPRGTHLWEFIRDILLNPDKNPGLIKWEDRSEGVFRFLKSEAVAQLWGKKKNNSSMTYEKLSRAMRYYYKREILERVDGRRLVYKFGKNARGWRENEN
# Procedure, shortened: as §1
# SPI1 = SPI1 (Homo sapiens, UniProt P17947 1-270); conditions: protein: recombinant; tags: N-terminal GST; dsDNA, one strand shown
# Procedure, shortened: as §1
# SPIB = SPIB (Homo sapiens, UniProt Q01892 1-262); conditions: protein: recombinant; tags: N-terminal GST; dsDNA, one strand shown
# Procedure, shortened: as §1
# ELK3 = molecular target: T6, ELK3 (Homo sapiens, UniProt P41970 1-407); conditions: protein: recombinant; tags: N-terminal GST; dsDNA, one strand shown
# T6 sequence: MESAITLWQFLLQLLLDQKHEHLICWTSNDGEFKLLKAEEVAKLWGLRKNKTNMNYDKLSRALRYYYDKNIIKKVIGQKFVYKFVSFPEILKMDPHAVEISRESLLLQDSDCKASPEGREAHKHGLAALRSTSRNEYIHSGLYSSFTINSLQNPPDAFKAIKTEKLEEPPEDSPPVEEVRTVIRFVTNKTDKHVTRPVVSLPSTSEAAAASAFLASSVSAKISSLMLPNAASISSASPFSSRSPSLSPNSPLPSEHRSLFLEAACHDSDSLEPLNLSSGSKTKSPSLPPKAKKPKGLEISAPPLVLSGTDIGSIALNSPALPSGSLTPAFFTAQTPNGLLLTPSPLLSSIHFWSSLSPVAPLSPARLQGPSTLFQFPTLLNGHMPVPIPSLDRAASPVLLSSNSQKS
# Procedure, shortened: as §1
# FEV = molecular target: T7, FEV (Homo sapiens, UniProt Q99581 1-238); conditions: protein: recombinant; tags: N-terminal GST; dsDNA, one strand shown
# T7 sequence: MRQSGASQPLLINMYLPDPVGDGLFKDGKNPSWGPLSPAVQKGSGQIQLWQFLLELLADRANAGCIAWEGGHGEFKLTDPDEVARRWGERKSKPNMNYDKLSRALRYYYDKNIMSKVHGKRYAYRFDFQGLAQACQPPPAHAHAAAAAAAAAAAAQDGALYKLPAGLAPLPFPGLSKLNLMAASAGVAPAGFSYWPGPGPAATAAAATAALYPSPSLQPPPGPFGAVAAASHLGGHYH
# Procedure, shortened: as §1
# ETV5 = ETV5 (Homo sapiens, UniProt P41161 1-510); conditions: protein: recombinant; tags: N-terminal GST; dsDNA, one strand shown
# Procedure, shortened: as §1
# HSF1 = HSF1 (Homo sapiens, UniProt Q00613 1-529); conditions: protein: recombinant; tags: N-terminal GST; chain copies: 3; dsDNA, one strand shown
# Procedure, shortened: as §1
# ELF4 = ELF4 (Homo sapiens, UniProt Q99607 1-663); conditions: protein: recombinant; tags: N-terminal GST; dsDNA, one strand shown
# Procedure, shortened: as §1
# ELK4 = molecular target: T8, ELK4 (Homo sapiens, UniProt P28324-2 1-405); conditions: protein: recombinant; tags: N-terminal GST; dsDNA, one strand shown
# T8 sequence: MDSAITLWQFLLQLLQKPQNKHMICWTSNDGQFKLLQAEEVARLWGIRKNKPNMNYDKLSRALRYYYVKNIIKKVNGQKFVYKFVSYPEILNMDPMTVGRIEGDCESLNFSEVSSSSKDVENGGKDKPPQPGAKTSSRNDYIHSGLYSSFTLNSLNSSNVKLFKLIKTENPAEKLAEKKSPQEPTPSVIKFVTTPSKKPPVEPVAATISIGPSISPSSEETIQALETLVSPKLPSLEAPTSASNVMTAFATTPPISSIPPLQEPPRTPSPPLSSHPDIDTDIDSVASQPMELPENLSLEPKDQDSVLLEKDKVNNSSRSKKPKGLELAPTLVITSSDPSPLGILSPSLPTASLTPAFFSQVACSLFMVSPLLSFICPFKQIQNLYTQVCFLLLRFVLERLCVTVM
# Procedure, shortened: as §1
# ETV2 = molecular target: T9, ETV2 (Homo sapiens, UniProt O00321 1-342); conditions: protein: recombinant; tags: N-terminal GST; dsDNA, one strand shown
# T9 sequence: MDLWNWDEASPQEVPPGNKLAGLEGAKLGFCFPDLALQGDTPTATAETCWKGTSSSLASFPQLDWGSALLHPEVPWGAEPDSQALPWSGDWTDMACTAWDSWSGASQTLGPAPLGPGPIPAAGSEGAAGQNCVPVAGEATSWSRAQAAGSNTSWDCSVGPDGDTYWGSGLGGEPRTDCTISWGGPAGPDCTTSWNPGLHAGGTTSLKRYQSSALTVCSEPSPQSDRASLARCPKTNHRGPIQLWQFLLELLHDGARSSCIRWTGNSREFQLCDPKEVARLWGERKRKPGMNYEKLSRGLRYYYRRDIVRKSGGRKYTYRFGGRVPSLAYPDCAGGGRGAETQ
# Procedure, shortened: as §1
# ELF3 = molecular target: T10, ELF3 (Homo sapiens, UniProt P78545 1-371); conditions: protein: recombinant; tags: N-terminal GST; dsDNA, one strand shown
# T10 sequence: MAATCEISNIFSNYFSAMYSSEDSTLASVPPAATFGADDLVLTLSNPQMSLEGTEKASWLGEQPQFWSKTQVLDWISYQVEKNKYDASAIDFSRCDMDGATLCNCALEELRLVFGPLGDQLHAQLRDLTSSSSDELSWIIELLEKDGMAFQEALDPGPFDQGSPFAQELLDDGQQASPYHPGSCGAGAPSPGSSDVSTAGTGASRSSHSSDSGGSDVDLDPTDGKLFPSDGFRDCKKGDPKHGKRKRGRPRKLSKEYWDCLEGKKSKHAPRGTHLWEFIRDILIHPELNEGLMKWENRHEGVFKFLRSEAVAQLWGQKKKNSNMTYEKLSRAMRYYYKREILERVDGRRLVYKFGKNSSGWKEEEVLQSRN
# Procedure, shortened: as §1
# CRX = CRX (Homo sapiens, UniProt O43186 1-299); conditions: protein: recombinant; tags: N-terminal GST; dsDNA, one strand shown
# Procedure, shortened: as §1
# ETV1 = ETV1 (Homo sapiens, UniProt P50549 1-477); conditions: protein: recombinant; tags: N-terminal GST; dsDNA, one strand shown
# Procedure, shortened: as §1
# Chain of ETV1 (P50549 whole entry): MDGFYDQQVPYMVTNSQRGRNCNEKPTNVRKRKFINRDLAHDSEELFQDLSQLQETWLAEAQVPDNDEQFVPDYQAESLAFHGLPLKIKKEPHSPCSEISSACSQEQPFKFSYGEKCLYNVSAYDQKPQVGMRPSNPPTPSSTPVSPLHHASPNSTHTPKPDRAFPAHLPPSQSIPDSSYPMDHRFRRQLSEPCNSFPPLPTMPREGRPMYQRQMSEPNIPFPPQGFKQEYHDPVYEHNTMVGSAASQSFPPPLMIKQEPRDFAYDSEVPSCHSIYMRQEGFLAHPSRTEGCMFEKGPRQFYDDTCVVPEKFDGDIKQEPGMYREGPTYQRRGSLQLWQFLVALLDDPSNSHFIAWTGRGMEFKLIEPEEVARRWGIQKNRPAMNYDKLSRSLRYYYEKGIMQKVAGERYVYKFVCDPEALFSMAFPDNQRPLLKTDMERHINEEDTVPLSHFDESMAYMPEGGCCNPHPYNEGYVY
# Chain of ELF4 (Q99607 whole entry): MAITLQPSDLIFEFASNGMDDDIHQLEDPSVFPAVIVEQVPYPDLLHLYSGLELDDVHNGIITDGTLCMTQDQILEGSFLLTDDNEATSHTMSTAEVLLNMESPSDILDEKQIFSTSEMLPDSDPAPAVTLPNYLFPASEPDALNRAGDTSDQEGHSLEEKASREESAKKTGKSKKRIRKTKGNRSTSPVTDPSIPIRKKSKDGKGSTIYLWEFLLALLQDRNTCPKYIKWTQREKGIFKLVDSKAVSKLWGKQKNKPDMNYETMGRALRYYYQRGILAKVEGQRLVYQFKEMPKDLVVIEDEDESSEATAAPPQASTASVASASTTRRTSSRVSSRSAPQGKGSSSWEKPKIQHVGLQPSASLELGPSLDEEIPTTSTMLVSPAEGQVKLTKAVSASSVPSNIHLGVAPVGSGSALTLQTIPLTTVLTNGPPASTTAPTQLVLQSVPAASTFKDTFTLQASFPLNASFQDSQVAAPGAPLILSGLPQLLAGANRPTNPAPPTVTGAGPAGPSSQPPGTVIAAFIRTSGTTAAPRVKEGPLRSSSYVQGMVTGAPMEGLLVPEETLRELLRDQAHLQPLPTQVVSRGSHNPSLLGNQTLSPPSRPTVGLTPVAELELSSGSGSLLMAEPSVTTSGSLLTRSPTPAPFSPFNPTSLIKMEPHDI
# Chain of HSF1 (Q00613 whole entry): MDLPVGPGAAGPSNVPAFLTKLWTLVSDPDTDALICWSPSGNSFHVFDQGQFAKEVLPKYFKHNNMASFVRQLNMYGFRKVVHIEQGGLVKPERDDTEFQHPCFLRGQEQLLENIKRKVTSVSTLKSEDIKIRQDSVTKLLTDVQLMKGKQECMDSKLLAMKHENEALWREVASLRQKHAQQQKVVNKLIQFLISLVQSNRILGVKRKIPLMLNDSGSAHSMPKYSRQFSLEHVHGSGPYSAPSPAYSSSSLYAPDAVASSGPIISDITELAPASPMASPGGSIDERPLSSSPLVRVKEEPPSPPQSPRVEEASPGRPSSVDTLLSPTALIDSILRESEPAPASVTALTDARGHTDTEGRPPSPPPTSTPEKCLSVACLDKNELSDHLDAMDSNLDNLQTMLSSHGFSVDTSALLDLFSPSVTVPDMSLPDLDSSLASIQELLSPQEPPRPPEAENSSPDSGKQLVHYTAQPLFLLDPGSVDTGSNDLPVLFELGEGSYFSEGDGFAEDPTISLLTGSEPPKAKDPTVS
# Chain of ETV5 (P41161 whole entry): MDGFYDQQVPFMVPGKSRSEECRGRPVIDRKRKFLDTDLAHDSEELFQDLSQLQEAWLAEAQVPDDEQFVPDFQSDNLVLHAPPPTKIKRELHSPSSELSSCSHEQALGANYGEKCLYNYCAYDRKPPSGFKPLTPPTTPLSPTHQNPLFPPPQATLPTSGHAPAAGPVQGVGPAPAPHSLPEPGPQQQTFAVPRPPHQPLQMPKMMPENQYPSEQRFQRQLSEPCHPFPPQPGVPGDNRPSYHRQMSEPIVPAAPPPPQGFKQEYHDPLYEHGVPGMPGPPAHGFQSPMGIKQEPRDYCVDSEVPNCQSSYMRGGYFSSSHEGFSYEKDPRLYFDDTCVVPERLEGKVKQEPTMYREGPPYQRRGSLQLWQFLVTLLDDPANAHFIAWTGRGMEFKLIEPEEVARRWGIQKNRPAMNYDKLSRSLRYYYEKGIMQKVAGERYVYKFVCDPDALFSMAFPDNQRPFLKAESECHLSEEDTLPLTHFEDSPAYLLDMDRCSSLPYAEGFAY
# Chain of CRX (O43186 whole entry): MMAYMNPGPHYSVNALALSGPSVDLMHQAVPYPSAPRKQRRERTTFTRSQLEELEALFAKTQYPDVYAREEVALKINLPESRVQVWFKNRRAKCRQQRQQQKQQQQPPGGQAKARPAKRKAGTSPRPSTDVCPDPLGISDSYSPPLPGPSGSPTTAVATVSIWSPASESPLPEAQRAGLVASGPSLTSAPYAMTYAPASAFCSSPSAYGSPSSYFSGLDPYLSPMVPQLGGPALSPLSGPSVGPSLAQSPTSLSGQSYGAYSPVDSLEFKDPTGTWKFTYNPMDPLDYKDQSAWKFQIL
# Chain of SPIB (Q01892 whole entry): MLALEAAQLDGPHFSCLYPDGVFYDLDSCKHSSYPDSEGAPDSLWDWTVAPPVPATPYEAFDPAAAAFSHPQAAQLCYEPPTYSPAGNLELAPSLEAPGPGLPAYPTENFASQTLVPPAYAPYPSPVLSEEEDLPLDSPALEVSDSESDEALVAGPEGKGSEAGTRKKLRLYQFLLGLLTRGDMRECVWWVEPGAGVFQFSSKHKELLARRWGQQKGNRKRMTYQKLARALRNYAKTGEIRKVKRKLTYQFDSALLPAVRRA
# Chain of ELF1 (P32519 whole entry): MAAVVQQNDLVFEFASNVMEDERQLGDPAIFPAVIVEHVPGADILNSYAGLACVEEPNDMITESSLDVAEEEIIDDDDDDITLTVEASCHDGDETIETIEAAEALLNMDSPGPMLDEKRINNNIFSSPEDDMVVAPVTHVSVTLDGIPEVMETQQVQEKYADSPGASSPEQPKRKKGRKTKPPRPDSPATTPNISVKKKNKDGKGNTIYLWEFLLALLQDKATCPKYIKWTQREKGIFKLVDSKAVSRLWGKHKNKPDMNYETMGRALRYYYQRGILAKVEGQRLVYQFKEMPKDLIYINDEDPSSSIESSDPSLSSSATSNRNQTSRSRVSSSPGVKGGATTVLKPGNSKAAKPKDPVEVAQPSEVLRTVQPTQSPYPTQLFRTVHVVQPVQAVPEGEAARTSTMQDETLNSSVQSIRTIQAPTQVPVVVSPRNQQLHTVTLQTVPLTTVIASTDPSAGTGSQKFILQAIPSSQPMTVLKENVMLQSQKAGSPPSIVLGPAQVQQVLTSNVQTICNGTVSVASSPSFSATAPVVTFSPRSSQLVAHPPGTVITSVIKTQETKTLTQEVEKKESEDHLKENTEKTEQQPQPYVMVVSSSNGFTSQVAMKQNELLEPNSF
Sequence,binding signal (FLI1),binding signal (ELK1),binding signal (GABPA),binding signal (ERG),binding signal (ELF1),binding signal (EHF),binding signal (SPI1),binding signal (SPIB),binding signal (ELK3),binding signal (FEV),binding signal (ETV5),binding signal (HSF1),binding signal (ELF4),binding signal (ELK4),binding signal (ETV2),binding signal (ELF3),binding signal (CRX),binding signal (ETV1)
GTTTAC,"1.21 fold enrichment (6-mer frequency, TF over GST control)","1.13 fold enrichment (6-mer frequency, TF over GST control)","1.19 fold enrichment (6-mer frequency, TF over GST control)","1.12 fold enrichment (6-mer frequency, TF over GST control)","1.08 fold enrichment (6-mer frequency, TF over GST control)","1.14 fold enrichment (6-mer frequency, TF over GST control)","1.13 fold enrichment (6-mer frequency, TF over GST control)","1.09 fold enrichment (6-mer frequency, TF over GST control)","1.03 fold enrichment (6-mer frequency, TF over GST control)","1.11 fold enrichment (6-mer frequency, TF over GST control)","1.1 fold enrichment (6-mer frequency, TF over GST control)","1 fold enrichment (6-mer frequency, TF over GST control)","1.12 fold enrichment (6-mer frequency, TF over GST control)","1.32 fold enrichment (6-mer frequency, TF over GST control)","1.11 fold enrichment (6-mer frequency, TF over GST control)","1.28 fold enrichment (6-mer frequency, TF over GST control)","1.01 fold enrichment (6-mer frequency, TF over GST control)","1.17 fold enrichment (6-mer frequency, TF over GST control)"
TGACTA,"1.14 fold enrichment (6-mer frequency, TF over GST control)","1.08 fold enrichment (6-mer frequency, TF over GST control)","1.08 fold enrichment (6-mer frequency, TF over GST control)","1.03 fold enrichment (6-mer frequency, TF over GST control)","1.09 fold enrichment (6-mer frequency, TF over GST control)","1.11 fold enrichment (6-mer frequency, TF over GST control)","1.14 fold enrichment (6-mer frequency, TF over GST control)","1.17 fold enrichment (6-mer frequency, TF over GST control)","1.14 fold enrichment (6-mer frequency, TF over GST control)","1.01 fold enrichment (6-mer frequency, TF over GST control)","1.04 fold enrichment (6-mer frequency, TF over GST control)","1.04 fold enrichment (6-mer frequency, TF over GST control)","1.09 fold enrichment (6-mer frequency, TF over GST control)","1.06 fold enrichment (6-mer frequency, TF over GST control)","1.17 fold enrichment (6-mer frequency, TF over GST control)","1.08 fold enrichment (6-mer frequency, TF over GST control)","1.17 fold enrichment (6-mer frequency, TF over GST control)","1.15 fold enrichment (6-mer frequency, TF over GST control)"
